# Test results as given in PubChem BioAssay (EPA / NIEHS).
# Inconclusive results are not listed. Calls of active or inactive are those of the source. How the source made its calls, unless noted: active means hit-call score of the fitted dose curve at least 0.9, where 1 is the maximum; inactive means score below 0.9.
# Experiment: CCTE_Harrill_HTTr_Viability_MCF7: CCTE's 6-hour Cell Viability Assessment for the High-Throughput Transcriptomics (HTTr) Platform, in MCF-7 cells cultured in DMEM + 10% fetal bovine serum, Harrill Lab (AID 2284010)
# Summary of the method: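 Eight-point concentration series, six-hour exposure. Propidium iodide exclusion imaged to assess membrane integrity as a cytotoxicity readout; bidirectional fitting was done with DMSO as negative control and activity baseline.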
row,Compound,outcome
1,COC(=O)CC(=O)OC,inactive
2,CC(C)=CCCC(C)CCO (centres undefined),inactive
3,CCNc1ccccc1,inactive
4,CC(=O)c1ccc2c(c1)[C@H](NC(=O)c1ccc(F)cc1)[C@@H](O)C(C)(C)O2,inactive
5,O=C1OC(=O)C2C3C=CC(C3)C12 (centres undefined),inactive
6,CCN(C(=O)c1cc(C)cc(OC[C@H](C)Nc2ccncc2)c1)C(C)C,inactive
7,CC(C)=CCC/C(C)=C\CO,inactive
8,CC/C(=C\C(=N/O)C(N)=O)C(C)[N+](=O)[O-] (centres undefined),inactive
9,C=CC(=C)CCC=C(C)C,inactive
10,O=C(O)c1cccc(Oc2ccccc2)c1,inactive
11,COCCOc1cc2cc(C(=O)NC3CCN(C(C)C)CC3)n(CC(=O)Nc3ccc(Cl)cn3)c2cn1,inactive
12,Cc1ccc(O)cc1,inactive
13,Nc1nc2ncc(CNc3ccc(C(=O)N[C@@H](CCC(=O)O)C(=O)O)cc3)nc2c(=O)[nH]1,inactive
14,CC(O)CN(CCN(CC(C)O)CC(C)O)CC(C)O (centres undefined),inactive
15,CC1(C)C(=O)N(Br)C(=O)N1Br,inactive
16,CCCC(=O)OCC,inactive
17,CC(C)CCCCCCOC(=O)c1ccc(C(=O)OCCCCCCC(C)C)c(C(=O)OCCCCCCC(C)C)c1,inactive
18,CCOCCO,inactive
19,O=C1CCC(N2C(=O)c3ccccc3C2=O)C(=O)N1 (centres undefined),inactive
20,Clc1nc(Cl)c(Cl)c(Cl)c1Cl,inactive
21,C1=CCCC=CCCC=CCC1,inactive
22,NC(=O)NO,inactive
23,COc1ccc(-n2nc(C(F)F)cc2-c2ccc(S(C)=O)cc2)cc1 (centres undefined),inactive
24,COC(=O)c1c(Cl)c(Cl)c(C(=O)OC)c(Cl)c1Cl,inactive
25,CN(C)c1ccc(N=NS(=O)(=O)O)cc1,inactive
26,CC1=CC(=O)CC(C)(C)C1,inactive
27,CC(C)(O)c1coc(S(=O)(=O)NC(=O)Nc2c3c(cc4c2CCC4)CCC3)c1,inactive
28,Nc1ccc(Nc2ccccc2)cc1,inactive

# Experiment: CCTE_Harrill_HTTr_Apoptosis_MCF7: CCTE's 6-hour Apoptosis Assessment for the High-Throughput Transcriptomics (HTTr) Platform, in MCF-7 cells cultured in DMEM + 10% fetal bovine serum, Harrill Lab (AID 2284011)
# Summary of the method: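 MCF-7 cells in DMEM + 10% fetal bovine serum were exposed to chemicals for 6 hours over an eight-point dilution series. Caspase-3/7 activation was imaged by high content imaging with CellEvent Caspase 3/7 Green; bidirectional fitting used DMSO as baseline.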
row,Compound,outcome
1,COC(=O)CC(=O)OC,inactive
2,CC(C)=CCCC(C)CCO (centres undefined),inactive
3,CCNc1ccccc1,inactive
4,CC(=O)c1ccc2c(c1)[C@H](NC(=O)c1ccc(F)cc1)[C@@H](O)C(C)(C)O2,inactive
5,O=C1OC(=O)C2C3C=CC(C3)C12 (centres undefined),inactive
6,CCN(C(=O)c1cc(C)cc(OC[C@H](C)Nc2ccncc2)c1)C(C)C,inactive
7,CC(C)=CCC/C(C)=C\CO,inactive
8,CC/C(=C\C(=N/O)C(N)=O)C(C)[N+](=O)[O-] (centres undefined),inactive
9,C=CC(=C)CCC=C(C)C,inactive
10,O=C(O)c1cccc(Oc2ccccc2)c1,inactive
11,COCCOc1cc2cc(C(=O)NC3CCN(C(C)C)CC3)n(CC(=O)Nc3ccc(Cl)cn3)c2cn1,inactive
12,Cc1ccc(O)cc1,inactive
13,Nc1nc2ncc(CNc3ccc(C(=O)N[C@@H](CCC(=O)O)C(=O)O)cc3)nc2c(=O)[nH]1,inactive
14,CC(O)CN(CCN(CC(C)O)CC(C)O)CC(C)O (centres undefined),inactive
15,CC1(C)C(=O)N(Br)C(=O)N1Br,inactive
16,CCCC(=O)OCC,inactive
17,CC(C)CCCCCCOC(=O)c1ccc(C(=O)OCCCCCCC(C)C)c(C(=O)OCCCCCCC(C)C)c1,inactive
18,CCOCCO,inactive
19,O=C1CCC(N2C(=O)c3ccccc3C2=O)C(=O)N1 (centres undefined),inactive
20,Clc1nc(Cl)c(Cl)c(Cl)c1Cl,inactive
21,C1=CCCC=CCCC=CCC1,inactive
22,NC(=O)NO,inactive
23,COc1ccc(-n2nc(C(F)F)cc2-c2ccc(S(C)=O)cc2)cc1 (centres undefined),inactive
24,COC(=O)c1c(Cl)c(Cl)c(C(=O)OC)c(Cl)c1Cl,inactive
25,CN(C)c1ccc(N=NS(=O)(=O)O)cc1,inactive
26,CC1=CC(=O)CC(C)(C)C1,inactive
27,CC(C)(O)c1coc(S(=O)(=O)NC(=O)Nc2c3c(cc4c2CCC4)CCC3)c1,inactive
28,Nc1ccc(Nc2ccccc2)cc1,inactive

# Experiment: CCTE_Harrill_HTTr_CellCount_MCF7: CCTE's Cell Proliferation Assessment for the High-Throughput Transcriptomics (HTTr) Platform, Harrill Lab (AID 2284012; active means hit-call score of the fitted dose curve at least 0.9, where 1 is the maximum;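 further: count of Hoechst-stained nuclei per well by high-content imaging in MCF-7 cells; cells exposed to compound for six hours; intended direction is loss of nuclei count meaning fewer cells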)
# Summary of the method: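 For this full-screen endpoint, MCF-7 cultures received eight compound dilutions for six hours. Well nuclei counts from Hoechst imaging were analyzed relative to DMSO.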
row,Compound,outcome
1,COC(=O)CC(=O)OC,inactive
2,CC(C)=CCCC(C)CCO (centres undefined),inactive
3,CCNc1ccccc1,inactive
4,CC(=O)c1ccc2c(c1)[C@H](NC(=O)c1ccc(F)cc1)[C@@H](O)C(C)(C)O2,inactive
5,O=C1OC(=O)C2C3C=CC(C3)C12 (centres undefined),inactive
6,CCN(C(=O)c1cc(C)cc(OC[C@H](C)Nc2ccncc2)c1)C(C)C,inactive
7,CC(C)=CCC/C(C)=C\CO,inactive
8,CC/C(=C\C(=N/O)C(N)=O)C(C)[N+](=O)[O-] (centres undefined),inactive
9,C=CC(=C)CCC=C(C)C,inactive
10,O=C(O)c1cccc(Oc2ccccc2)c1,inactive
11,COCCOc1cc2cc(C(=O)NC3CCN(C(C)C)CC3)n(CC(=O)Nc3ccc(Cl)cn3)c2cn1,inactive
12,Cc1ccc(O)cc1,inactive
13,Nc1nc2ncc(CNc3ccc(C(=O)N[C@@H](CCC(=O)O)C(=O)O)cc3)nc2c(=O)[nH]1,inactive
14,CC(O)CN(CCN(CC(C)O)CC(C)O)CC(C)O (centres undefined),inactive
15,CC1(C)C(=O)N(Br)C(=O)N1Br,inactive
16,CCCC(=O)OCC,inactive
17,CC(C)CCCCCCOC(=O)c1ccc(C(=O)OCCCCCCC(C)C)c(C(=O)OCCCCCCC(C)C)c1,inactive
18,CCOCCO,inactive
19,O=C1CCC(N2C(=O)c3ccccc3C2=O)C(=O)N1 (centres undefined),inactive
20,Clc1nc(Cl)c(Cl)c(Cl)c1Cl,inactive
21,C1=CCCC=CCCC=CCC1,inactive
22,NC(=O)NO,inactive
23,COc1ccc(-n2nc(C(F)F)cc2-c2ccc(S(C)=O)cc2)cc1 (centres undefined),inactive
24,COC(=O)c1c(Cl)c(Cl)c(C(=O)OC)c(Cl)c1Cl,inactive
25,CN(C)c1ccc(N=NS(=O)(=O)O)cc1,inactive
26,CC1=CC(=O)CC(C)(C)C1,inactive
27,CC(C)(O)c1coc(S(=O)(=O)NC(=O)Nc2c3c(cc4c2CCC4)CCC3)c1,inactive
28,Nc1ccc(Nc2ccccc2)cc1,inactive
